The experiment relates to PPARg:RXRa 270nM:90nM, anti-RXR (NR concentration 270 nM, RXRa partner concentration 90 nM). The experiment is described as follows: PBM binding z-score (relative to random genomic background probes); higher = stronger binding; sequences stand for … in GC…GCGATTGACAGCGTAGAATGAAGG
Summed up:
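Ligand-free nuclear receptor dimers were bound for 1 h to custom Agilent 4×180K protein-binding microarrays. Detection used antibodies against each partner (one per run). Binding z-scores rest on regression-normalized fluorescence, with random background probes as the reference.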
For TGAATGAGGTTAAAGATCTGGGAACGTGGCGTCG, the PBM binding z-score was 3.6. As for CTCGCAAGGTCGGTTGAGGTGAGTATACGGATAA, the PBM binding z-score was found to be 0.131. CCACACAGGTGAAAGGTAACTCAGTCTGGTACGC: the PBM binding z-score is 5.54.

CCTACTGCGCCAAGGTCATTGATCAGTCAAAGCA had a PBM binding z-score of 1.59.

TCTATTAGTTGAAGTGCAACCGACGAGTCCGTTT displayed a PBM binding z-score of 2.15. For the sequence AGAACGAGGGCAATGAGTAGATAGCACGGGTGGC, the PBM binding z-score came out at 1.05. The result for TTGCCAAGGTGAAGGTCGTTGATCCCTCTGTAGA reads 2.06; that for TCTAGTTGGTCACGGAGGTCACACACGACGGGTA, 4.11; that for ACAGACAGGTTAGTGAAGGTAACTCAGCTGGACG, 0.049. As to GCGATTGGGGCAAAGCAGGTTACCATAAGGTTGG, the PBM binding z-score amounted to 0.405. The result for ATCTCTAGGTAAGACTCCGTTCAGTGAAGAACGC reads 0.169; that for CCGACTGGGCCACGAAAGGTCATTGATTCAGTGA, 4.06. Under AATACAGGGTCATTGTAGGCCAGAGTACGCACAG stands 5.54.

With TTACCAAGGTGAGCTGAGGTCGTGGATCCAACTC, the PBM binding z-score was 0.913. In turn, TCTATTAGTTGATTAGGGCAACCGCAACAGCGGA registered a PBM binding z-score of 1.95. AGTCAAAGTTCATCTAGGTAACCTAAGATATGCT gave a PBM binding z-score of 6.35. Consider TCAGACAGGTGAAGGTAACGCAGGTACGCAGTCG, for which the PBM binding z-score was 1.98. As for AGAATGAGGTTATATGTAGATCAGGGAAGAAAGT, the PBM binding z-score was found to be 2.5.

The sequence GCTCGGAGGACAAGGTCAGAGATTTGTCCGTAGA registered a PBM binding z-score of 1.53.

Consider TCTGCTAGGTCAGTTGGTCAGGTAACGAGCTGCC, for which the PBM binding z-score came to 1.74. Consider CCTCGGAGGACTACAGGAGGTCAGAGCTGCCAGA, for which the PBM binding z-score is -0.104. The result for GGAACGACGGCAAGTTGATAGCAGAGTTTGATGG reads -0.859; that for ATCTCTAGGTAAAGATAGTTCTGTGAATGCAAAT, 0.243. Under CGTCCAGGGTCAGAGAGGTCAGTGAATGCCGAGT stands 4.21. The sequence TCTAGTTGGTCACGGAGGTCACACCCGACGGGTA gave a PBM binding z-score of 4.03. Under TCATATAGGTAAATGCTAAGTGAAAGTCCGATCT stands 2.04. TCTGCTAGGTCAGCTGGTCAGCTAACGAGCTGCC showed a PBM binding z-score of 1.78. CTACCAAGGTGAACAAGGGCGTTGATTACTATTC yielded a PBM binding z-score of 0.967.

AGTCAAAGTTCAAGACGAGGTAACGTAAAGCACG displayed a PBM binding z-score of 6.17.

In the case of GCTGCTAGGTCAGGTTGATCAGCTAACGGGTACG, the PBM binding z-score came to 0.926.

Consider CCTTACGGGTCAAGGTTTTAGCACGGGTGGTACG, for which the PBM binding z-score stood at 4.44. TGAATGAGGTTATGAGATCAGGGAACGTTGCAAA had a PBM binding z-score of 1.96. AGAACGAGGGCACGCTGAGTTCATAGCAGAGTAG came in with a PBM binding z-score of 2.43.

AGTCAAAGTTCACTAGGTAACCTAAGATTCAGCT had a PBM binding z-score of 6.5.

On to GTACCAAGGTGAATAGGTCGTGGATGAGTAGGCG, for which the PBM binding z-score is 2.35. CTCCAAAGGTCGTGCTCAGGTGAGTATACCAAAC yielded a PBM binding z-score of 4.58. TGATATAGGTAAACAGGTGAAAGTCCGTAAGTTA gave a PBM binding z-score of 3.81. Under TCTATTAGTAGATTAGGGCAACCGAAACAGCGGA stands 1.64.

With CGTCCAAGGTCATAGGAGGTCAGTGAGGACAGAT, the PBM binding z-score is 5.89. In the case of TCTCGGAGGACACGGAAGGTCAGAGCTCGACATC, the PBM binding z-score is 1.4.
